Compounds with a hit are over-represented: about 11% of the library has one in this group of screens.
Insulin prom up – insulin promoter activators in MIN6 cells, imaging, high-content screening, mouse beta cells; MIN6 insulin promoter-GFP reporter; active compounds read high; z-score at 5 µM; 190,000 tested, 0.3% active; AID 1625, 2009;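 active = z-score above 3 at 5 µM with at least 500 cells counted in the well; inconclusive = wells under 500 cells, flagged as cytotoxic or low count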
Autophagy mod – autophagy modulators in MEF cells, primary screen, imaging, high-content, MEF GFP-LC3; MEF GFP-LC3 puncta imaging; test concentration mostly 10 µM; calls only at 10 µM (by protocol); 190,000 tested, 0.98% active;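 active = percentage of spot-positive cells more than 3 SD above its plate mean, without a fluorescence outlier flag or 80% toxicity; inconclusive = no clear call, values can overlap the other calls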
WT yeast gro inh – growth inhibition of WT strain, primary screen, mitochondrial fusion inhibitor project, WT and mutant strains, chemical genetic | mitochondrial fusion phenotypic screen | inhibition, % at 10 µM | 190,000 tested, 2.1% active | AID 1362, 2008; in the data active = inhibition above about 58%; tested in S. cerevisiae
L major viab – Leishmania major promastigote growth inhibition, primary screen; 200,000 tested, 9% active; inhibition, % at 10 µM; Leishmania major promastigotes, resazurin fluorescence viability; in the data active = inhibition above about 50%;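 also: promastigotes grown with compound for 44 hours at 28 °C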
INS promoter inh – inhibitors of insulin promoter-driven GFP, primary screen, imaging, TRM-6 cells (human fetal islet line), eGFP reporter, cell count. reporter expression induced with tamoxifen. inhibition, % at 2 µM. 130,000 tested, 0.9% active. AID 1273, 2008;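 active = inhibition above the mean plus 3 SD, with well images judged a real hit on visual review, cut at about 60% in these data, passing the limit was not always enough; inconclusive = inhibition over the cutoff but images rejected on review; inactive = inhibition not above the cutoff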
Large screens that a line does not name were inactive.

COc1cccc(/C=N/NC(=O)c2ccc(=O)n(C)c2)c1O	L major viab 81.0
Cc1cc(SCCOc2ccccc2)nc(N)n1	Insulin prom up 3.1
Cc1cccc(C(=O)Nc2nnc(COc3ccccc3)s2)c1	Autophagy mod active (no result: INS promoter inh)
CCn1c(SCC(=O)NNC(=O)c2ccc(OC)cc2)nnc1-c1ccco1	none
O=C(NCc1ccco1)/C(=C/c1cccnc1)NC(=O)c1cccc(Br)c1	none
CC1Nc2ccccc2C(=O)N1NS(=O)(=O)c1ccccc1 (stereo not given)	none
COc1ccc(NC(=O)C2=C(C)Nc3nc(CCCO)nn3C2c2ccc(OC)c(OC)c2)cc1 (stereo not given)	none (no result: INS promoter inh)
Cc1ccc(-c2cc(C(=O)NCc3ccccn3)c3ccccc3n2)cc1	none
COc1cccc(C(C)N(C)Cc2nc(-c3ccoc3)oc2C)c1 (stereo not given)	none
Cc1ccc(C(=O)OC(C(=O)Nc2ccc(Cl)cc2C(F)(F)F)c2ccccc2)cc1 (stereo not given)	L major viab 69
CCOC(=O)c1[nH]c2ccc(OC)cc2c1NC(=O)C(C)N1CCC2(CC1)OCCO2 (stereo not given)	WT yeast gro inh 67.2 (no result: INS promoter inh)
COc1cc2nc(SCc3ccc(F)cc3)n(Cc3cccs3)c(=N)c2cc1OC	none (no result: Insulin prom up)
CC1CCN(CCCCOc2ccccc2[N+](=O)[O-])CC1	L major viab 90
Cc1onc(-c2ccccc2)c1C(=O)NNC(=S)NC(=O)/C=C/c1cccs1	none (no result: INS promoter inh)
COc1cccc(OCC(=O)Nc2ccccc2NC(C)=O)c1	none
CC(/C=C/c1ccco1)=N\NC(=O)COc1ccc(C)c(C)c1	none (no result: INS promoter inh)
COc1ccc(CC(=O)N(Cc2cc3cc(OC)ccc3[nH]c2=O)C(C)C)cc1	L major viab 94
O=C(NCc1ccccc1)NC1(C(=O)N2CCN(c3ccccc3)CC2)CCCCC1	L major viab 54 (no result: INS promoter inh)
COC(=O)c1cccc(NC(=O)C23CC4CC(C2)CC(n2cncn2)(C4)C3)c1	none (no result: Insulin prom up)
Cc1nn(S(=O)(=O)c2ccc(Cl)cc2)c(C)c1Sc1ccc([N+](=O)[O-])cc1	L major viab 81.8
Cc1cccc(C)c1-n1cccc1/C=C1\SC(=S)N(c2cccc(C(=O)O)c2)C1=O	WT yeast gro inh 84 (no result: INS promoter inh)
CC(=O)Nc1sc(N/N=C\c2ccco2)nc1-c1cccs1	none
Cc1cccc(CN(C(=S)Nc2c(C)cccc2C)c2cccnc2)c1	L major viab 87
Oc1ccc[n+](CCCCC[n+]2cccc(O)c2)c1	none (no result: Autophagy mod, WT yeast gro inh, L major viab, INS promoter inh)
CCOC(=O)c1c(C)nc2sc3c(=O)n(-c4ccc(C)cc4)cnc3c2c1-c1ccc(OC)cc1	none (no result: INS promoter inh)
CCN(CC)CC#CC(OC)(c1ccccc1)c1ccccc1	L major viab 64.3
CCn1c(SCC(=O)NCc2ccccc2)nnc1-c1c[nH]c2ccccc12	none
CCOC(=O)C1=C(C)Nc2sc(C(=O)c3ccc(OC)cc3)c(N)c2C1c1ccc(C(=O)OC)cc1 (stereo not given)	L major viab 71
Cc1cccc(N2CCN(C(=O)c3ccoc3C)CC2)c1C	none
O=C(CSc1nnc2scc(-c3ccccc3)n12)c1ccc2c(c1)OCCO2	none (no result: INS promoter inh)
CCCCN(C)S(=O)(=O)c1ccc(C(=O)N(CCN(C)C)c2nc3ccc(C)cc3s2)cc1	none
CCOC(=O)c1c(C)c(-c2ccccc2)n(CC(=O)NCCC(C)C)c1C	none (no result: Autophagy mod, INS promoter inh)
CC(=O)c1cccc(NC(=O)Cc2coc3cc4c(cc23)CCC4)c1	none (no result: Insulin prom up)
CCCCOc1ccc(C(=O)Nc2ccc(SC(F)F)cc2)cc1OC	L major viab 71
CCO[C@H]1OC(C(=O)Nc2ccccc2)=C[C@@H](c2csc3ccccc23)[C@@H]1CCCO	WT yeast gro inh 72, L major viab 58 (no result: Insulin prom up, INS promoter inh)
COc1ccccc1NC(=O)c1cc(S(=O)(=O)N2CCC3(CC2)OCCO3)ccc1F	none
Cc1ccc(NC(=O)CN(C)CC(=O)Nc2cccc(F)c2)cc1S(=O)(=O)N1CCCCCC1	none
Cc1c(NS(=O)(=O)c2ccc(N(C)C3CCCCC3)c([N+](=O)[O-])c2)c(=O)n(-c2ccccc2)n1C	L major viab 50
CC(=O)c1c(C)[nH]c(C(=O)CSc2ncnc3sc(-c4ccccc4)cc23)c1C	L major viab 74
Clc1cccc(-c2cc3nc4c(c(NCc5ccco5)n3n2)CCCC4)c1	L major viab 53 (no result: INS promoter inh)
COc1cc(/C=C/c2nc3ccc([N+](=O)[O-])cc3s2)ccc1OCC(=O)O	none (no result: Autophagy mod, WT yeast gro inh, L major viab, INS promoter inh)
CC(C)(C)c1ccc(CSc2nnc(-c3ccccn3)n2Cc2ccco2)cc1	WT yeast gro inh 64 (no result: Insulin prom up)
Cc1ccccc1OCC(=O)N/N=C/c1ccc(Sc2nc3ccccc3s2)o1	none
CC1=CC(=O)N(c2ccc(C)cc2)C1c1ccc(Cl)cc1 (stereo not given)	L major viab 61
CO/N=C(/CS(=O)(=O)Cc1ccccc1Cl)c1ccc(Cl)cc1Cl	none
Cc1cc(C(=O)C(C)OC(=O)C2=NNC(=O)CC2)c(C)n1-c1ccc(OC(F)F)cc1 (stereo not given)	L major viab 99.5
CCOc1ccc(Br)cc1S(=O)(=O)Nc1ccc(N2CCOCC2)cc1	none
COc1cc(OC)cc(-c2n[nH]c(=S)n2-c2cc(OC)ccc2OC)c1	L major viab 100 (no result: Insulin prom up)
O=C(O)C1CC=CCC1C(=O)Nc1ccc2c(c1)OCCO2 (stereo not given)	none (no result: Insulin prom up)
COc1ccc(S(=O)(=O)N2CCCCC2)cc1NC(=S)Nc1ccccc1	L major viab 84
COc1ccc(S(=O)(=O)NC(CC(=O)NCCc2ccc(OC)c(OC)c2)C(C)C)cc1 (stereo not given)	none (no result: INS promoter inh)
O=C(/C=C/c1ccccc1)/C=C/c1ccccc1	L major viab 100
Cc1ccccc1-n1ncc(C(C)NC(=O)c2ccco2)c1C (stereo not given)	none (no result: INS promoter inh)
Cc1ccc(NC(/C=C/N(C)C)=C/C(=O)C(F)(F)F)c(C)c1	WT yeast gro inh 80
CC(c1cccnc1)N(C(=O)Nc1ccccc1)C1CCCCC1 (stereo not given)	L major viab 78 (no result: INS promoter inh)
O=C(CSc1nncs1)Nc1cc(-c2ccccc2)nn1-c1ccccc1	L major viab 50.8
Nc1cc(N)nc(SCC(=O)N2CCc3ccccc32)n1	WT yeast gro inh 99
O=C(c1ccccc1SCc1ccc(F)cc1)N1CCOCC1	none (no result: INS promoter inh)
Cc1nn(-c2ccccc2)c(C)c1/C=C/C(=O)OCC(=O)Nc1ncc(Cl)cc1Cl	L major viab 77.8
COC(=O)NCC(c1ccco1)N1CCN(c2ccc(OC)cc2)CC1 (stereo not given)	none (no result: INS promoter inh)
COCCn1c(=S)[nH]c2cc(C(=O)N3CCc4ccccc43)ccc2c1=O	WT yeast gro inh 76 (no result: INS promoter inh)
Nc1cc(C(F)(F)F)ccc1Nc1ccccc1	none (no result: INS promoter inh)
CC(C)CCNC(=S)Nc1ccccn1	L major viab 68
Cc1ccccc1NCC(=O)N/N=C/c1c[nH]c2ccccc12	Insulin prom up 4.05 (no result: INS promoter inh)
